Laboratory results from the supplement of paper PMC10849652.
About 7,900 targets were measured; listed, in parts, are those with a hit and a random draw of the rest. About 0.6% of all pairs of compound and target were hits.

Experiments:
Assay in all cases: log2 fold change, soluble protein after heating vs DMSO (PISA); higher = thermal stabilisation; K562 cells, 10 uM, 30 min; active = over 0.2 and 3.5 SD of the protein, either way, in both replicates (recomputed)
[1] = compound: C1COCCN1CCN2C3=CC=CC=C3N=C2NC(=O)C4=CC(=CC=C4)[N+](=O)[O-] [IRAK-1-4 Inhibitor I]
How it was run: (§1)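 Values are thermal stability changes relative to control samples and are taken from duplicates. They are stated as log2 fold changes. Before quantification by TMTpro 16plex LC-MS/MS with equalised channel sums, K562 cells at 2×10^6 cells/mL were treated with 10 μM compound for 30 min, heated in aliquots for 3 min across 48°C-58°C, pooled, extracted in PBS with 0.5% NP-40 at 4°C, and centrifuged at 21,000xg for 90 min to give the soluble supernatant.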

[2] = compound: C=CC(=O)N1CCC[C@@H](n2nc(-c3ccc(Oc4ccccc4)cc3)c3c(N)ncnc32)C1 [ibrutinib]
How it was run: as §1

[3] = compound: CC(=O)c1cnc2ccc(-c3cc(Cl)c(O)c(Cl)c3)nc2c1N[C@H]1CC[C@H](CN(C)C)CC1
How it was run: as §1

[4] = compound: CC(C)(C)Cn1c(N)nc2ccc(-c3[nH]c(C(C)(C)C)nc3-c3ccc(F)cc3)nc21 [ralimetinib]
How it was run: as §1

[5] = compound: CC(C)(O)CC(=O)NCCn1ccc2ncnc(Nc3ccc(Oc4cccc(C(F)(F)F)c4)c(Cl)c3)c21
How it was run: as §1

[6] = compound: CC(C)C1=C2N=C(C=C(N2N=C1)NCC3=CC=CC=C3)NCCCCCCN
How it was run: as §1

[7] = compound: CC(C)C[C@@H](C=O)NC(=O)[C@H](CC(C)C)NC(=O)[C@H](CC(C)C)NC(=O)OCc1ccccc1
How it was run: as §1

[8] = compound: CC(C)N(C[C@H]1O[C@@H](n2cnc3c(N)ncnc32)[C@H](O)[C@@H]1O)[C@H]1C[C@@H](CCc2nc3cc(C(C)(C)C)ccc3[nH]2)C1 [pinometostat]
How it was run: as §1

[9] = compound: CC1=C(C(CC(=O)N1)C2=CC=C(C=C2)C(F)(F)F)C(=O)NC3=C(C=C4C(=C3)C=NN4)F
How it was run: as §1

[10] = compound: CC1=C(C2=C(C=C1)C(=O)C3=CC=CC=C3N2CCCN)C
How it was run: as §1

Measured: log2 fold change

ILK (UniProt Q13418)
inactive: [1] 0.029 | [2] 0.004 | [3] -0.029 | [4] 0.027 | [5] -0.081 | [6] -0.094 | [7] 0.128 | [8] 0.083 | [9] -0.005 | [10] 0.01

KIF3A (UniProt Q9Y496)
Chain of UniProt Q9Y496 (Q9Y496 whole entry, looked up): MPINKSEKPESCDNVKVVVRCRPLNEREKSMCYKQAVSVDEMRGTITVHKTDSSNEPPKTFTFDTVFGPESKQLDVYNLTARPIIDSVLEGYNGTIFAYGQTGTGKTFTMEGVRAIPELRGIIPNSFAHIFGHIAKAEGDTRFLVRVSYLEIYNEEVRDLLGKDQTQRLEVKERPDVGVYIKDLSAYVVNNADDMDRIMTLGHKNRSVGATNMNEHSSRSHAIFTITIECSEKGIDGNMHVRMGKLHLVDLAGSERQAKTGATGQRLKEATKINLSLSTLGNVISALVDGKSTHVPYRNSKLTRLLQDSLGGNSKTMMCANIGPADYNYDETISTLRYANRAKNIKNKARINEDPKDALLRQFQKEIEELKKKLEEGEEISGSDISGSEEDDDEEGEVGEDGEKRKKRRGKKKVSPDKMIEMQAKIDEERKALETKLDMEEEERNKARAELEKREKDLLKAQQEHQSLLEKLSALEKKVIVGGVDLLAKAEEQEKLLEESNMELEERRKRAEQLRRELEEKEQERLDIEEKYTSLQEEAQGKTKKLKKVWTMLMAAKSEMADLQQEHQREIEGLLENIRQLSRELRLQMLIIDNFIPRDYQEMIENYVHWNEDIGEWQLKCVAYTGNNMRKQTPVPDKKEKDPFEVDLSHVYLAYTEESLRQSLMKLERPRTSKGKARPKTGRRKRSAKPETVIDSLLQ
inactive: [1] 0.04 | [2] -0.016 | [3] 0.034 | [4] 0.085 | [5] -0.151 | [6] -0.336 | [7] -0.065 | [8] 0.051 | [9] 0.087 | [10] -0.081

MFSD5 isoform 2 (UniProt Q6N075)
inactive: [1] -0.068 | [2] -0.016 | [3] -0.007 | [4] 0.019 | [5] -0.017 | [6] -0.053 | [7] 0.003 | [8] 0.049 | [9] 0.039 | [10] -0.061

INTS5 (UniProt Q6P9B9)
Chain of UniProt Q6P9B9 (Q6P9B9 whole entry, looked up): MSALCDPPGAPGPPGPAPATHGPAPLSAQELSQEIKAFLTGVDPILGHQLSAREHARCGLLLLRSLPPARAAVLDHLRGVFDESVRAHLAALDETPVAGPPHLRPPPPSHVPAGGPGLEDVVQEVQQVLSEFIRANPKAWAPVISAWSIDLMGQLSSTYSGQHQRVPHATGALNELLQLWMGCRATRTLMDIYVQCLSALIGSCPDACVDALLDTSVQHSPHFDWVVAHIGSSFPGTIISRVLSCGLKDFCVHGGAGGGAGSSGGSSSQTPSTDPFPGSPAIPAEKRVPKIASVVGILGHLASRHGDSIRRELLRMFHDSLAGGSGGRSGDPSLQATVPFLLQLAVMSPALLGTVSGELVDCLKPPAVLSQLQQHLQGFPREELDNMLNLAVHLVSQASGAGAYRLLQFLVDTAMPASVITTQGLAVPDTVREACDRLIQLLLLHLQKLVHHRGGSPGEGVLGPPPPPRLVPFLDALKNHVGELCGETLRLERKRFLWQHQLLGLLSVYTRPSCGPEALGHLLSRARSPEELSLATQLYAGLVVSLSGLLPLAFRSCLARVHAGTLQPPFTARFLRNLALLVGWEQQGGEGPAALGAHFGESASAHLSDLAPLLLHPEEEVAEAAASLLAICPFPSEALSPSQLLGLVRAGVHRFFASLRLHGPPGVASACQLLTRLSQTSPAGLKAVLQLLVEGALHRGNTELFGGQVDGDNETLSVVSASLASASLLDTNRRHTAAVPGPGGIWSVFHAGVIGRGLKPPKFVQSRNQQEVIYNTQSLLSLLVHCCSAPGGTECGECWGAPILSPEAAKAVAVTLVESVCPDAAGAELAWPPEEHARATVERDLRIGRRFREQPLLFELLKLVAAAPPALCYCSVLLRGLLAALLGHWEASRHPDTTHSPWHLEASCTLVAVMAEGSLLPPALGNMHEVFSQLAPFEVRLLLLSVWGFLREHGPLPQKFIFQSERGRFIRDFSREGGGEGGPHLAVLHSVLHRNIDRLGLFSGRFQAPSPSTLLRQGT
inactive: [1] 0.076 | [2] -0.039 | [3] 0.529 | [4] 0.019 | [5] -0.232 | [6] 0.052 | [7] -0.064 | [8] 0.033 | [9] -0.102 | [10] 0.073

MAN2B2 (UniProt Q9Y2E5)
inactive: [1] 0.086 | [2] -0.079 | [3] -0.171 | [4] 0.029 | [5] -0.033 | [6] -0.078 | [7] 0.043 | [8] 0.089 | [9] 0.064 | [10] -0.048

MAP2K1 (UniProt Q02750)
active: [3] -0.349
inactive: [1] 0.047 | [2] -0.016 | [4] 0.004 | [5] -0.066 | [6] 0.023 | [7] 0.015 | [8] -0.061 | [9] 0.008 | [10] 0.026

LUC7L (UniProt Q9NQ29)
inactive: [1] -0.098 | [2] 0.027 | [3] -0.137 | [4] 0.009 | [5] 0.08 | [6] -0.007 | [7] 0.021 | [8] 0.101 | [9] 0.083 | [10] -0.056

KCNK5 (UniProt O95279)
Chain of UniProt O95279 (O95279 whole entry, looked up): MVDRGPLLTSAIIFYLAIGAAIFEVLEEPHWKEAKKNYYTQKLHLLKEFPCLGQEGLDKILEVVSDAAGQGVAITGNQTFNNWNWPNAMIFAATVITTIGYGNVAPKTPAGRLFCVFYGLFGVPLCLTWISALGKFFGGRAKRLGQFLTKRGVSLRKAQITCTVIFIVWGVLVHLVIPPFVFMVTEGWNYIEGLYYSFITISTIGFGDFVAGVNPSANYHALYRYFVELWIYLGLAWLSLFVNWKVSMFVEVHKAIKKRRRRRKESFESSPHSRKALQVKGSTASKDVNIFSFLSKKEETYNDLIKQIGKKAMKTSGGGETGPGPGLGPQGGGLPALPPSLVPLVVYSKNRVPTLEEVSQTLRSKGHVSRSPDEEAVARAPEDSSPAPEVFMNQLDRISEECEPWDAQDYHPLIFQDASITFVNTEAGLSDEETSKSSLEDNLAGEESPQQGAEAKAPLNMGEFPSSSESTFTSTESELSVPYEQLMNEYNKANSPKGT
inactive: [1] -0.033 | [2] 0.019 | [5] -0.209 | [8] 0
active: [6] -2.03

IL10RB (UniProt Q08334)
inactive: [1] 0.027 | [2] 0.079 | [3] 0.09 | [5] -0.09 | [6] 0.063 | [8] 0.04 | [9] -0.055 | [10] -0.089

MED25 isoform 3 (UniProt Q71SY5)
inactive: [1] -0.087 | [2] 0.039 | [3] -0.086 | [4] -0.099 | [6] 0.016 | [7] -0.061 | [8] 0.173 | [9] -0.03 | [10] 0.053

MGRN1 isoform 2 (UniProt O60291)
inactive: [1] 0.062 | [2] -0.003 | [3] 0.116 | [4] -0.015 | [6] -0.225 | [7] 0.114 | [8] 0.041 | [10] -0.098

LUM (UniProt P51884)
inactive: [1] -0.038 | [3] 0.078 | [4] -0.054 | [5] 0.263 | [6] 0.124 | [7] 0.023 | [8] -0.068 | [9] -0.151 | [10] -0.256

MEPCE (UniProt Q7L2J0)
inactive: [1] 0.088 | [2] 0.023 | [3] 0.166 | [4] 0.108 | [5] 0.026 | [6] -0.16 | [7] 0 | [8] 0.098 | [9] -0.026
active: [10] -0.31

MFSD11 (UniProt O43934)
Chain of UniProt O43934 (O43934 whole entry, looked up): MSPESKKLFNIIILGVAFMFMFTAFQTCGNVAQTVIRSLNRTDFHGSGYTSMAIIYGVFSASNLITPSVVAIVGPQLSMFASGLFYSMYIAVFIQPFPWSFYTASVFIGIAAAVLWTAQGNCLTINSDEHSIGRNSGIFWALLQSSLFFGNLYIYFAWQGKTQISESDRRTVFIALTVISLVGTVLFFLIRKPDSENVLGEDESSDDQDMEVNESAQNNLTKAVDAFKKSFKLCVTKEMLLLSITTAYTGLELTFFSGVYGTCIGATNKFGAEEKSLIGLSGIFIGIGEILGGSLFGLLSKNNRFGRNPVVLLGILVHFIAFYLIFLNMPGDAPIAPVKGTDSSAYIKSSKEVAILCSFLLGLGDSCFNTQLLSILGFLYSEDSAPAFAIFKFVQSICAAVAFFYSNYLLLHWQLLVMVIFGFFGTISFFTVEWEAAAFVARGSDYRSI
inactive: [1] 0.015 | [2] 0.006 | [3] -0.029 | [5] -0.008 | [8] -0.009 | [9] 0.031 | [10] 0.095

LDLRAP1 (UniProt Q5SW96)
Chain of UniProt Q5SW96 (Q5SW96 whole entry, looked up): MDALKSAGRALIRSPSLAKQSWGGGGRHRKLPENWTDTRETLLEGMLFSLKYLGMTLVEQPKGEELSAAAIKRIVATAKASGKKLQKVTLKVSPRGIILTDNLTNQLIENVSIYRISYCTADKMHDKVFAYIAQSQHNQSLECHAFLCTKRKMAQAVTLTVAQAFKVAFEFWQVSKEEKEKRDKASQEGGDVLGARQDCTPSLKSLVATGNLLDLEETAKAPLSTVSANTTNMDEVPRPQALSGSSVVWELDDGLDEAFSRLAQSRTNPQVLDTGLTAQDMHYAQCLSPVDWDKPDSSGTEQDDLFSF
active: [6] -0.541
inactive: [1] 0.013 | [2] -0.177 | [4] -0.032 | [7] 0.028 | [8] 0.318

ITGA2B (UniProt P08514)
inactive: [1] -0.045 | [3] -0.045 | [4] 0.054 | [5] -0.172 | [6] 0.462 | [7] 0.026 | [8] -0.064 | [9] 0.099 | [10] -0.121

MAP4K2 (UniProt Q12851)
inactive: [1] 0.073 | [2] -0.071 | [8] 0.113 | [9] 0.003 | [10] 0.021

MICU2 (UniProt Q8IYU8)
inactive: [1] -0.039 | [2] -0.001 | [3] -0.026 | [4] -0.05 | [5] -0.12 | [6] -0.292 | [7] 0.128 | [8] 0.211 | [9] 0.072 | [10] 0.136

KIZ (UniProt Q2M2Z5)
inactive: [1] -0.075 | [3] 0.039 | [4] 0.06 | [7] -0.107 | [8] 0.099

MELK (UniProt Q14680)
active: [3] -0.84
inactive: [1] 0.021 | [2] 0.032 | [5] -0.085 | [6] 0.092 | [8] 0.013 | [9] 0.337 | [10] 0.011

LRFN1 (UniProt Q9P244)
inactive: [1] 0.105 | [2] -0.018 | [4] -0.009 | [5] 0.073 | [6] 0.107 | [7] 0.061 | [8] 0.029 | [10] 0.008

MAP2K2 (UniProt P36507)
Chain of UniProt P36507 (P36507 whole entry, looked up): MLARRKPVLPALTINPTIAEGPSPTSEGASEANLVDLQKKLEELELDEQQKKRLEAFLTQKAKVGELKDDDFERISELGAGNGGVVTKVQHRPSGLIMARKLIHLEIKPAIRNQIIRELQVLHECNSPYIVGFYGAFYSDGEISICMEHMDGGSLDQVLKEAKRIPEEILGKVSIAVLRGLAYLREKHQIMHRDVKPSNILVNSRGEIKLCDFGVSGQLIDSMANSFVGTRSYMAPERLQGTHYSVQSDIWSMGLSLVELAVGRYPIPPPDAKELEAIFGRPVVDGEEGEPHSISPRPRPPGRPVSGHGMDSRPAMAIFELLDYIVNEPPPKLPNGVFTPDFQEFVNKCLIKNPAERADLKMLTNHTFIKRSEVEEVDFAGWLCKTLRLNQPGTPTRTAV
inactive: [1] 0.045 | [2] 0.012 | [4] 0.105 | [5] -0.065 | [6] -0.02 | [7] 0.056 | [8] 0.003 | [9] 0.011 | [10] -0.001
active: [3] -0.496

KCTD2 (UniProt Q14681)
inactive: [1] -0.03 | [2] 0.058 | [3] -0.054 | [4] 0 | [5] -0.015 | [6] 0.016 | [7] 0.171 | [8] 0.052 | [9] -0.049 | [10] -0.028

MBLAC1 (UniProt A4D2B0)
inactive: [1] 0.371 | [2] -0.03 | [3] 0.001 | [4] -0.074 | [6] 0.126 | [7] -0.011 | [8] -0.163

MFSD8 (UniProt Q8NHS3)
inactive: [1] 0.062 | [2] 0.13 | [3] 0.036 | [4] 0.19 | [5] 0.067 | [7] 0.08 | [8] 0.101 | [10] 0.124
active: [6] -0.446

ILF3 (UniProt Q12906)
Chain of UniProt Q12906 (Q12906 whole entry, looked up): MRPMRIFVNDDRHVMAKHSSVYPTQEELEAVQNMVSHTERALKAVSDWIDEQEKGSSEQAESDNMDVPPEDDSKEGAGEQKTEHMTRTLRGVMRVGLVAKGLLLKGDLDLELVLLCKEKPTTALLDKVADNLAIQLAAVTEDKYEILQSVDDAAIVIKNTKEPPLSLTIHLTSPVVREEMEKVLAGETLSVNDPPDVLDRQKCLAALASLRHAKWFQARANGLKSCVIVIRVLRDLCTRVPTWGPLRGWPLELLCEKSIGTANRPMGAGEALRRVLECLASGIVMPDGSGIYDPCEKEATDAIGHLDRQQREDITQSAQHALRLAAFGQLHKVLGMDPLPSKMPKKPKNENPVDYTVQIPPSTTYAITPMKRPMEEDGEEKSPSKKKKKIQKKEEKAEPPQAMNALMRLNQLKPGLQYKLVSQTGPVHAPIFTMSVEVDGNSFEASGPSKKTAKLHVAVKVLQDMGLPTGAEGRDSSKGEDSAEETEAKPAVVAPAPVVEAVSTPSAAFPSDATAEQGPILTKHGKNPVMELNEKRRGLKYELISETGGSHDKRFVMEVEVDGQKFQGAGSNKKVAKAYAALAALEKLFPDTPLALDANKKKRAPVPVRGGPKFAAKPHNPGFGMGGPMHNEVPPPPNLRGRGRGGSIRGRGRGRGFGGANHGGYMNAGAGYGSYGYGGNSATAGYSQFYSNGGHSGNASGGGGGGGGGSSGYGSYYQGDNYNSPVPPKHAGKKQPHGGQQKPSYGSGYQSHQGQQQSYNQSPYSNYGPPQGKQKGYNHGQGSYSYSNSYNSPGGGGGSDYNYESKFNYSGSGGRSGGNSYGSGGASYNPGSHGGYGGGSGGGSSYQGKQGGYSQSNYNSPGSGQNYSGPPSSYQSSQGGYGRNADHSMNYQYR
inactive: [1] -0.058 | [2] 0.036 | [5] 0.191 | [8] 0.029 | [9] -0.126

LMBR1 isoform 3 (UniProt Q8WVP7)
inactive: [1] -0.013 | [2] -0.006 | [3] -0.054 | [4] -0.02 | [5] -0.037 | [6] -0.453 | [7] -0.004 | [8] 0.012 | [10] -0.244

JAK3 (UniProt P52333)
inactive: [1] -0.01 | [2] -0.052 | [4] -0.184 | [5] -0.045 | [6] 0.072 | [7] -0.043 | [8] -0.082 | [9] 0.009 | [10] -0.089

LGALS8 isoform 2 (UniProt O00214)
inactive: [1] -0.027 | [2] -0.262 | [3] 0.049 | [5] 0.092 | [6] 0.123 | [8] 0.11 | [10] 0.096

IWS1 (UniProt Q96ST2)
inactive: [1] -0.026 | [2] -0.027 | [4] -0.04 | [5] -0.09 | [6] 0.166 | [7] -0.04 | [8] 0.014 | [9] -0.044
active: [3] 0.492 | [10] -0.301

KIF3B (UniProt O15066)
Chain of UniProt O15066 (O15066 whole entry, looked up): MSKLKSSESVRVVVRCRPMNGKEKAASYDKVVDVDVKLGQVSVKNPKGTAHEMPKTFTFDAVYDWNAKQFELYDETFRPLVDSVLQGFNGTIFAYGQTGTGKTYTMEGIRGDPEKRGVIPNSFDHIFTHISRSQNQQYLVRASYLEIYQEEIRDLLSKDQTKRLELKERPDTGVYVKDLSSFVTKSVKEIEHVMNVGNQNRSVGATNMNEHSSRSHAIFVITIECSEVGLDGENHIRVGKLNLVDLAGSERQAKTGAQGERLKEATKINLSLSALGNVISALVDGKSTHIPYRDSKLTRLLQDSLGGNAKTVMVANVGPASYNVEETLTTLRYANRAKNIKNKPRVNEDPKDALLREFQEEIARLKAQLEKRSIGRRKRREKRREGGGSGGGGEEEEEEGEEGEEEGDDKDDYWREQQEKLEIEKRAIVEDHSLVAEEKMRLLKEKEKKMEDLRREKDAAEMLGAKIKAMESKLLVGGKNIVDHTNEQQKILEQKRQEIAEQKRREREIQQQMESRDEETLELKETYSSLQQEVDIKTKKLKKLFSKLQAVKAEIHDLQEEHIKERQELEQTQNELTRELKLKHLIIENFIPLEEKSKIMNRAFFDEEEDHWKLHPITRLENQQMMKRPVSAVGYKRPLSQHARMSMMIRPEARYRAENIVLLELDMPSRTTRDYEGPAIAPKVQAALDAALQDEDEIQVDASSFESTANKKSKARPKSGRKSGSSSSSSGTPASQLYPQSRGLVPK
inactive: [1] 0.06 | [2] -0.029 | [3] 0.016 | [4] -0.048 | [5] 0.018 | [6] -0.021 | [7] 0.068 | [8] 0.033 | [10] -0.008

LMNB1 (UniProt P20700)
inactive: [1] -0.004 | [2] -0.03 | [3] -0.22 | [4] 0.015 | [5] 0.091 | [6] -0.048 | [7] 0.031 | [8] 0.011 | [9] 0.01 | [10] -0.082

IMMP1L (UniProt Q96LU5)
inactive: [1] 0.006 | [2] 0.043 | [3] 0.002 | [4] 0.031 | [5] 0.03 | [6] 0.026 | [7] 0.112 | [8] -0.033 | [9] 0.06 | [10] 0.199

MCM10 (UniProt Q7L590)
inactive: [1] 0.096 | [2] 0.018 | [5] -0.115 | [6] 0.015 | [8] -0.108 | [9] 0.07 | [10] -0.037

MAP2K7 isoform 4 (UniProt O14733)
active: [2] -0.301
inactive: [1] 0.013 | [3] 0.175 | [4] -0.043 | [5] -0.013 | [6] -0.025 | [7] 0.051 | [8] 0.022 | [9] 0.033 | [10] 0.032
